In the supplement of paper PMC6555819:

Columns and labels:
Assay in all cases: PBM binding z-score (relative to random genomic background probes); higher = stronger binding; sequences stand for … in GC…GCGATTGACAGCGTAGAATGAAGG
[1] = system: FXR:RXRa (NR concentration 270 nM, RXRa partner concentration 90 nM)
In short: (§1)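 Regression normalization was applied to scanned fluorescence from custom Agilent 4×180K protein-binding microarrays. Before scanning, arrays were incubated 1 h with ligand-free nuclear receptor dimers, and binding was detected with antibodies against each partner (one per run). Binding z-scores use the random background probes as reference.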

[2] = system: LXRa:RXRa (NR concentration 270 nM, RXRa partner concentration 90 nM)
In short: as §1

[3] = system: LXRa homodimer (NR concentration 270 nM)
In short: as §1

[4] = system: LXRb:RXRa (NR concentration 270 nM, RXRa partner concentration 90 nM)
In short: as §1

[5] = system: LXRb homodimer (NR concentration 270 nM)
In short: as §1

[6] = system: PPARa:RXRa (NR concentration 270 nM, RXRa partner concentration 90 nM)
In short: as §1

[7] = system: PPARg:RXRa (NR concentration 180 nM, RXRa partner concentration 90 nM)
In short: as §1

[8] = system: PPARg:RXRa 270nM:90nM, anti-RXR (NR concentration 270 nM, RXRa partner concentration 90 nM)
In short: as §1

[9] = system: PPARg:RXRa 30nM:10nM, anti-RXR (NR concentration 30 nM, RXRa partner concentration 10 nM)
In short: as §1

[10] = system: PPARg:RXRa 90nM:30nM, anti-RXR (NR concentration 90 nM, RXRa partner concentration 30 nM)
In short: as §1

[11] = system: PPARg:RXRa DBDmut IVT, anti-RXR (DBD mutation: RXRa K156A/R161A, NR concentration 270 nM, RXRa partner concentration 90 nM)
In short: as §1

[12] = system: PPARg:RXRa IVT, anti-PPARg (NR concentration 270 nM, RXRa partner concentration 90 nM)
In short: as §1

[13] = system: PPARg DBDmut:RXRa IVT, anti-PPARg (DBD mutation: PPARg1 K132A/R137A, NR concentration 270 nM, RXRa partner concentration 90 nM)
In short: as §1

[14] = system: PPARg DBDmut IVT, anti-PPARg (DBD mutation: PPARg1 K132A/R137A, NR concentration 270 nM)
In short: as §1

[15] = system: PPARg homodimer (NR concentration 180 nM)
In short: as §1

[16] = system: PXR:RXRa (NR concentration 270 nM, RXRa partner concentration 90 nM)
In short: as §1

[17] = system: PXR homodimer (NR concentration 270 nM)
In short: as §1

[18] = system: RARa:RXR (NR concentration 270 nM, RXRa partner concentration 90 nM)
In short: as §1

[19] = system: RARa homodimer (NR concentration 270 nM)
In short: as §1

[20] = system: RARb:RXRa (NR concentration 270 nM, RXRa partner concentration 90 nM)
In short: as §1

Sequence | PBM binding z-score [1] | PBM binding z-score [2] | PBM binding z-score [3] | PBM binding z-score [4] | PBM binding z-score [5] | PBM binding z-score [6] | PBM binding z-score [7] | PBM binding z-score [8] | PBM binding z-score [9] | PBM binding z-score [10] | PBM binding z-score [11] | PBM binding z-score [12] | PBM binding z-score [13] | PBM binding z-score [14] | PBM binding z-score [15] | PBM binding z-score [16] | PBM binding z-score [17] | PBM binding z-score [18] | PBM binding z-score [19] | PBM binding z-score [20]
ACAGACAGGAGATGAAGGTAACTCAGGCTATCAT | 0.323 | 0.193 | 0.173 | 0.229 | 0.489 | 0.00739 | 0.816 | 0.278 | 0.594 | 0.135 | -0.00945 | -0.0699 | 1.32 | 0.405 | 0.572 | 0.128 | 0.841 | 0.204 | 0.797 | 0.539
CGTCCAACGTCATAGGAGGTCAGTGAAGACAGAT | 1.79 | 2.71 | 0.999 | 1.63 | -0.234 | 2.09 | 0.683 | 0.77 | 0.184 | 0.231 | 0.0965 | 1.08 | 0.0644 | -0.0605 | 1.13 | 2.24 | 0.731 | 1.79 | 0.648 | 2.14
ACAGGCAGGTGATGAAGGTAACTCAGGCTATCAT | -0.308 | -0.138 | -0.317 | -0.214 | -0.617 | -0.126 | 0.575 | -0.133 | 0.158 | -0.0613 | 0.0324 | 0.0841 | 0.243 | -0.423 | -0.139 | -0.235 | 0.0904 | -0.0555 | 0.0189 | 0.121
GCACATAGGTAATACAAGGTGAAAGTCCGATTGT | 0.681 | 2.96 | 0.0603 | 0.767 | -0.39 | 1.47 | 0.894 | 0.539 | 0.253 | 0.343 | 0.57 | 1.1 | 0.738 | 0.527 | 0.516 | 0.612 | -0.214 | 1.59 | 0.568 | 0.552
AGAATGAGGTTATACGTTGATCAGGGAAGAAAGT | 2.25 | 1.89 | 0.234 | 1.66 | 0.0742 | 3.37 | 2.03 | 2.34 | 1.01 | 1.78 | 2.33 | 2.33 | 1.31 | 1.24 | 1.05 | 1.18 | 0.411 | 1.69 | 0.556 | 1.44
GCTGTTAGTTGAAAGGGCAACCGAATGATTCTCG | 0.495 | 0.93 | -0.0723 | 0.717 | 0.0485 | 2.12 | 1.42 | 2.9 | 0.9 | 2.33 | 0.247 | 0.541 | 0.463 | 0.0066 | 1.39 | 0.665 | 0.0448 | 1.48 | 0.147 | 2.08
CGTCCAAGGTCAATGCTAGGTCAGAGAAAGCATT | 6.97 | 5.95 | 2.67 | 4.32 | 0.8 | 5.25 | 4.39 | 4.86 | 1.59 | 3.76 | 3.57 | 3.92 | 0.456 | -0.0823 | 4.96 | 4.85 | 1.92 | 5.99 | 1.27 | 5.25
